Assay results reported in PubChem BioAssay AID1159580 (chemical genetic matrix, 2015).
Where “and” joins values, the source holds several entries; their conditions need not be identical. Identical values can stand only once. Among all 5,500 compounds or so, about 2,000 (36%) were called active. About 18% were inconclusive and are not listed. Rule as the data show it: active = normalized growth mostly below about 0.91 (no sharp cut-off); inconclusive = no clear call, values can overlap the other calls; inactive = mostly above about 0.92. This is one part of the list.

Experiment: chemical genetic growth profiling, strain panel (AID 1159580);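 also: tested at 20 µM; growth read once vehicle control cultures reached saturation at 30 °C; 1 = growth at the plate median or of vehicle wells; lower values mean less growth of the strain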
Conditions: S. cerevisiae deletion strains, growth OD

Measured: normalized growth

Nc1ccc(S(=O)(=O)Nc2ccccn2)cc1
inactive: locus YAL013W, strain DEP1, hits give low values 1.02 | locus YAL021C, strain ccr4, hits give low values 1 | locus YAL026C, strain drs2, hits give low values 1.01 | locus YAL030W, strain snc1, hits give low values 1.01 | locus YBL061C, strain skt5, hits give low values 1.01 | locus YBR009C, strain hhf1, hits give low values 0.983 | locus YBR021W, strain FUR4, hits give low values 1.04 | locus YBR023C, strain chs3, hits give low values 1.01 | locus YBR171W, strain sec66, hits give low values 1.01 | locus YBR229C, strain ROT2, hits give low values 1.01 | locus YBR231C, strain swc5, hits give low values 1.03 | locus YBR279W, strain paf1, hits give low values 1.01 | locus YCL011C, strain gbp2, hits give low values 0.99 | locus YCL016C, strain dcc1, hits give low values 1 | locus YCL029C, strain bik1, hits give low values 1 | locus YCL069W, strain vba3, hits give low values 1 | locus YCR088W, strain abp1, hits give low values 1 | locus YDL005C, strain med2, hits give low values 1.02 | locus YDL035C, strain GPR1, hits give low values 1.01 | locus YDL040C, strain nat1, hits give low values 1.01 | locus YDL074C, strain BRE1, hits give low values 1.02 | locus YDL101C, strain DUN1, hits give low values 1 | locus YDL134C, strain PPH21, hits give low values 1.01 | locus YDL185W, strain tfp1, hits give low values 0.982 | locus YDL192W, strain arf1, hits give low values 0.996 | locus YDR001C, strain nth1, hits give low values 1.01 | locus YDR069C, strain doa4, hits give low values 1.02 | locus YDR101C, strain arx1, hits give low values 0.987 | locus YDR137W, strain rgp1, hits give low values 1.01 | locus YDR159W, strain sac3, hits give low values 0.986 | locus YDR162C, strain NBP2, hits give low values 1 | locus YDR195W, strain ref2 1.04 | locus YDR297W, strain sur2, hits give low values 1.01 | locus YDR318W, strain mcm21, hits give low values 0.988 | locus YDR334W, strain swr1, hits give low values 1.01 | locus YDR335W, strain msn5, hits give low values 1.01 | locus YDR388W, hits give low values 0.988 | locus YDR392W, strain spt3, hits give low values 0.951 | locus YDR502C, strain sam2, hits give low values 0.996 | locus YEL003W, strain gim4, hits give low values 1.02 | locus YEL037C, strain rad23, hits give low values 1.01 | locus YEL061C, strain CIN8 (second series), hits give low values 1.01 | locus YEL061C, strain CIN8, hits give low values 1.01 | locus YER015W, strain faa2, hits give low values 1.02 | locus YER016W, strain bim1, hits give low values 0.996 | locus YER110C, hits give low values 0.993 | locus YER111C, strain swi4, hits give low values 1.01 | locus YER155C, strain BEM2 (second series), hits give low values 1.01 | locus YER155C, strain BEM2, hits give low values 1.01 | locus YER167W, strain BCK2, hits give low values 1 | locus YFR010W, strain ubp6, hits give low values 1.02 | locus YGL078C, strain dbp3, hits give low values 1 | locus YGL086W, strain mad1, hits give low values 1 | locus YGL167C, strain pmr1, hits give low values 1.02 | locus YGL173C, strain kem1, hits give low values 1.02 | locus YGL227W, strain vid30, hits give low values 1.02 | locus YGL240W, strain doc1, hits give low values 1.02 | locus YGL248W, strain PDE1, hits give low values 1.02 | locus YGL253W, strain hxk2, hits give low values 0.999 | locus YGR135W, strain pre9, hits give low values 1.01 | locus YGR229C, strain SMI1, hits give low values 1.02 | locus YGR252W, strain gcn5, hits give low values 1.03 | locus YHR013C, strain ard1, hits give low values 1.01 | locus YHR027C, strain rpn1, hits give low values 1.01 | locus YHR030C, strain SLT2, hits give low values 1.01 and 0.97 | locus YHR079C, strain IRE1 (second series), hits give low values 0.992 | locus YHR079C, strain IRE1, hits give low values 0.985 | locus YHR094C, strain hxt1, hits give low values 0.99 | locus YHR129C, strain ARP1, hits give low values 1.02 | locus YHR142W, strain chs7, hits give low values 0.98 | locus YHR200W, strain rpn10, hits give low values 0.986 | locus YIL066C, strain RNR3, hits give low values 1.01 | locus YIL073C, strain SPO22, hits give low values 0.989 | locus YIL125W, strain kgd1, hits give low values 0.983 | locus YIR030C, strain dcg1, hits give low values 0.996 | locus YJL092W, strain hpr5, hits give low values 1.02 | locus YJL095W, strain BCK1 (second series), hits give low values 1.01 | locus YJL095W, strain BCK1, hits give low values 1.02 and 0.979 | locus YJL115W, strain asf1, hits give low values 1.01 | locus YJL129C, strain trk1, hits give low values 1.02 | locus YJL134W, strain LCB3, hits give low values 1 | locus YJL154C, strain vps35, hits give low values 1.02 | locus YJL164C, strain tpk1, hits give low values 0.972 | locus YJL166W, strain qcr8, hits give low values 1.02 | locus YJL168C, strain set2, hits give low values 0.99 | locus YJL187C, strain SWE1 (second series), hits give low values 1.01 | locus YJR043C, strain POL32, hits give low values 1 | locus YJR066W, strain TOR1, hits give low values 0.928
